# High-throughput results from PubChem BioAssay.
# IDE exosite inh – exo-site inhibitors of human IDE, primary screen, biochemical, fluorescence anisotropy, probe displacement; Insulin-degrading enzyme (Homo sapiens), P14735; purified IDE, FL-6b probe fluorescence polarization; active compounds read low; z-score at 20 µM; 6.3% of 17,000 active;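 active = z-score of -3 or lower, meaning strong loss of probe binding signal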;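 also: His-tagged human IDE residues 42-1019 made in E. coli with 30 nM FL-6b probe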
# Target sequence (P14735 42-1019 limits assumed): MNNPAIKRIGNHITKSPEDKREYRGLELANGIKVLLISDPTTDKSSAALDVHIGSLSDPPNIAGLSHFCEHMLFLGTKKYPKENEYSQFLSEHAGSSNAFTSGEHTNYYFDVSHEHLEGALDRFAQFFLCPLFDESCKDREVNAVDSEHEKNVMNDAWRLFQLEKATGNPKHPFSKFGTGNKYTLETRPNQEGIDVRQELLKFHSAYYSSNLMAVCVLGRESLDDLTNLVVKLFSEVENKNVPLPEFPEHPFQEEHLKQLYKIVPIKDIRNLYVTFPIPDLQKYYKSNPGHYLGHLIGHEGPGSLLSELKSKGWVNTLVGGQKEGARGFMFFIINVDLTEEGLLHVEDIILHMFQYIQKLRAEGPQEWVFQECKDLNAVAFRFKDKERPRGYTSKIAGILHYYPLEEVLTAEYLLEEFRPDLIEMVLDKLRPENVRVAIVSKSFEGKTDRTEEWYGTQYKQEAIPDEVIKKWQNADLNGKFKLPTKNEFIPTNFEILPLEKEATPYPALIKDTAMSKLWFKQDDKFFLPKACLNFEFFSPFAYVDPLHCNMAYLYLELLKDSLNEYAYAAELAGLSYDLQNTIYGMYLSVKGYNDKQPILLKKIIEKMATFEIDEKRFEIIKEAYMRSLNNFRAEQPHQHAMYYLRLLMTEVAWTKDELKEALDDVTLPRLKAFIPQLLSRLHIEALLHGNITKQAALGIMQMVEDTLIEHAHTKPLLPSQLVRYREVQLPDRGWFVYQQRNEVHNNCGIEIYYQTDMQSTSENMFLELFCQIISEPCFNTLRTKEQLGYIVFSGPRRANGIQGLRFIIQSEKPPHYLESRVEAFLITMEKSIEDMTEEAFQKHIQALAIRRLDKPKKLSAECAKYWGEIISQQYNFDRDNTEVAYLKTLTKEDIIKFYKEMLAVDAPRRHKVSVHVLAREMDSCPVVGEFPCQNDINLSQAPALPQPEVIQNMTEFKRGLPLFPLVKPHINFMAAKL
# * hit, by the source's call. This is one part of a sample in which hits are shown more often than they occur.
SMILES,IDE exosite inh
COc1ccc2c3c([nH]c2c1)[C@H](CO)N(C(=O)Nc1ccc(F)cc1)CC31CCN(C(=O)Cc2ccncc2)CC1,1.2
CCS(=O)(=O)N1CC(=O)N2[C@H](C1)[C@H](c1ccc(C#Cc3cccc(F)c3)cc1)[C@@H]2CO,-5.4*
CCCC#Cc1ccc([C@H]2[C@H](CO)N3C(=O)CN(C(=O)Nc4ccccc4)C[C@@H]23)cc1,2.2
Cc1cccc(-c2ccc([C@H]3[C@H]4CN(C(=O)c5ccccc5)CC(=O)N4[C@H]3CO)cc2)c1,-0.72
COc1ccc(S(=O)(=O)N2CCCCN3[C@H](CO)[C@@H](c4ccc(C5=CCCC5)cc4)[C@H]3C2)cc1,2.7
O=C(Cc1ccccn1)N1CC(=O)N2[C@H](CO)[C@@H](c3ccc(C#CC4CCCCC4)cc3)[C@H]2C1,-0.35
CCCC#Cc1ccc([C@@H]2[C@H](CO)N3CCCCN(S(C)(=O)=O)C[C@@H]23)cc1,-1.6
COc1ccc(-c2ccc([C@@H]3[C@@H](CO)N4C(=O)CN(C(=O)c5cccnc5)C[C@H]34)cc2)cc1,0.58
O=S(=O)(c1ccccc1)N1CCCCN2[C@@H](CO)[C@H](c3ccc(C#Cc4ccccc4)cc3)[C@@H]2C1,3.8
O=S(=O)(c1cccc(Cl)c1)N1[C@@H]2CNC[C@H]1C2c1ccc(-c2cccnc2)cc1 (some centres not stated),-1.6
COCC(=O)N1CCCCN2[C@H](CO)[C@@H](c3ccc(C#Cc4ccccc4)cc3)[C@H]2C1,-7.1*
COc1ccccc1C#Cc1ccc([C@H]2[C@H](CO)N3CCCCN(CCC(F)(F)F)C[C@@H]23)cc1,-6.1*
CCCNC(=O)N1CC(=O)N2[C@H](CO)[C@@H](c3ccc(C#Cc4ccc(F)cc4)cc3)[C@H]2C1,3.1
CO[C@H]1CN(C)C(=O)c2ccc(NC(C)=O)cc2OC[C@H](C)N(Cc2cccc(F)c2)C[C@@H]1C,-0.014
CN1C(=O)c2cc(NC(=O)Nc3ccccc3Cl)ccc2OC[C@H]2O[C@H](CC(=O)O)CC[C@H]21,-0.35
Cc1cccc(-c2ccc([C@@H]3[C@H](CO)N4C(=O)CN(C(=O)c5cccnc5)C[C@@H]34)cc2)c1,-6.3*
C/C=C/c1ccc([C@H]2[C@@H](C#N)N(c3ncc(CC)s3)[C@@H]2CO)cc1,4.6
Cc1cccc(-c2ccc([C@H]3[C@H](CO)N4C(=O)CN(C(=O)c5cccnc5)C[C@@H]34)cc2)c1,-9.6*
CO[C@@H]1CN(C)C(=O)c2ccc(NC(=O)Nc3c(C)noc3C)cc2OC[C@@H](C)N(CCC(F)(F)F)C[C@H]1C,1.2
COc1cccc(-c2ccc([C@H]3[C@H](CO)N4C(=O)CN(C(=O)CN5CCOCC5)C[C@@H]34)cc2)c1,-3.4*
Cc1ccccc1-c1ccc(C2[C@H]3CNC[C@@H]2N3Cc2ccc3c(c2)OCO3)cc1 (some centres not stated),-0.77
N#Cc1ccc(-c2ccc(C3[C@@H]4CN(C(=O)c5ccccn5)C[C@H]3N4)cc2)cc1 (some centres not stated),2.8
Cc1ccc(-c2ccc([C@H]3[C@H]4CN(C(=O)CN5CCOCC5)CC(=O)N4[C@H]3CO)cc2)cc1,0.4
O=C(c1cccc(F)c1)N1CC(=O)N2[C@H](C1)[C@H](c1ccc(C#Cc3ccc(F)cc3)cc1)[C@@H]2CO,1.5
O=C(Nc1ccccc1F)N1CCCCN2[C@H](C1)[C@@H](c1ccc(/C=C/c3ccccc3)cc1)[C@@H]2CO,-2.7
SMILES,IDE exosite inh
COc1ccc(S(=O)(=O)Nc2ccc3c(c2)C(=O)N([C@H](C)CO)C[C@@H](C)[C@@H](CN(C)Cc2ccc(C(F)(F)F)cc2)OCCCC[C@H](C)O3)cc1,1.4
NCC[C@H]1CC[C@H](NS(=O)(=O)c2ccc(Cl)cc2)[C@@H](CO)O1,3
O=C(Nc1ccccc1)N1CC(=O)N2[C@H](CO)[C@H](c3ccc(-c4ccc(F)cc4)cc3)[C@@H]2C1,2.5
COc1ccc(CN(C)C[C@H]2OCCCC[C@@H](C)Oc3ccc(NC(=O)C4CCCCC4)cc3C(=O)N([C@@H](C)CO)C[C@H]2C)cc1,-0.59
c1cncc(-c2ccc(C3[C@@H]4CN(Cc5ccc6c(c5)OCO6)C[C@H]3N4)cc2)c1 (some centres not stated),-1.1
O=C(Nc1cc(F)ccc1F)N1CCCCN2[C@H](C1)[C@@H](c1ccc(-c3cccnc3)cc1)[C@@H]2CO,-1.8
N#C[C@@H]1[C@@H](c2ccccc2-c2ccccc2F)[C@@H](CO)N1C(=O)c1ccccn1,2
C/C=C/c1ccc([C@H]2[C@H](CO)N3CCCCN(S(=O)(=O)c4cccs4)C[C@@H]23)cc1,4.3
N#C[C@@H]1[C@@H](c2ccc(C#Cc3ccccc3F)cc2)[C@H](CO)N1C(=O)C1CCOCC1,1.1
O=S(=O)(c1ccc(F)cc1)N1CCCCN2[C@H](CO)[C@H](c3ccc(C4=CCCCC4)cc3)[C@@H]2C1,4
OC[C@@H]1[C@H](c2ccc(C3=CCCC3)cc2)[C@H]2CN(Cc3cncnc3)CCCCN12,0.59
COCC(=O)N1CC(=O)N2[C@H](CO)[C@@H](c3ccc(-c4cccnc4)cc3)[C@H]2C1,1.9
COc1ccccc1NC(=O)N1CCCCN2[C@H](C1)[C@H](c1ccc(C#Cc3ccccc3)cc1)[C@@H]2CO,1.2
CC(=O)NC[C@H]1[C@H](c2ccccc2)[C@H](CO)N1C(=O)Cc1ccncc1,0.27
CC(C)C#Cc1ccc([C@@H]2[C@@H](C#N)N(C(=O)C3CCC3)[C@H]2CO)cc1,-0.72
Cc1cccc(-c2ccc([C@@H]3[C@H](CO)N4CCCCN(C(=O)c5ccncc5)C[C@@H]34)cc2)c1,-12*
COc1ccccc1-c1ccc([C@@H]2[C@H]3CN(C(=O)CN4CCOCC4)CCCCN3[C@H]2CO)cc1,0.61
Cc1ccc(S(=O)(=O)N(C)C[C@@H]2Oc3cc(C#CC4CCCC4)ccc3S(=O)(=O)N([C@H](C)CO)C[C@H]2C)cc1,1
CCN(C[C@@H]1N[C@@H](CO)[C@H]1c1ccc(-c2cccc(F)c2)cc1)C(=O)CN(C)C,4.2
COc1cccc(C#Cc2ccc([C@@H]3[C@@H](CO)N(C(=O)C4CCOCC4)[C@H]3C#N)cc2)c1,-1.1
COc1ccc(CN2C[C@@H](O)COC[C@@H]3O[C@H](CC(=O)N(C)C)CC[C@H]32)cc1,1.4
C[C@@H](NC(=O)C[C@H]1C=C[C@H](NC(=O)c2cccnc2)[C@H](CO)O1)c1ccccc1,-0.6
CN(C)CC(=O)N1CCCCN2[C@@H](CO)[C@H](c3ccc(/C=C/c4ccccc4)cc3)[C@@H]2C1,-6.5*
COc1ccccc1C#Cc1ccc([C@@H]2[C@H]3CN(CCC(F)(F)F)CCCCN3[C@H]2CO)cc1,-7.8*
O=C(C1CCCCC1)N1CC(=O)N2[C@H](CO)[C@H](c3ccc(-c4cccnc4)cc3)[C@@H]2C1,0.25
SMILES,IDE exosite inh
O=C1NCCOCn2nncc2CC[C@H]1Cc1cccc(Cl)c1,-0.57
O=C(c1cnccn1)N1CC(=O)N2[C@H](CO)[C@@H](c3ccc(-c4ccc(F)cc4)cc3)[C@H]2C1,0.96
CCCNC(=O)N1C[C@@H]2[C@H](c3ccccc31)[C@H](CO)N2C(=O)Nc1ccccc1F,-0.45
O=C(C1CCC1)N1CC(=O)N2[C@H](C1)[C@H](c1ccc(C#CCc3ccccc3)cc1)[C@@H]2CO,-3*
COc1ccccc1-c1ccc([C@H]2[C@H](CO)N3CCCCN(C(=O)c4cccnc4)C[C@@H]23)cc1,-1.3
COc1ccc(C#Cc2ccc([C@@H]3[C@H](CO)N4CCCCN(C)C[C@@H]34)cc2)cc1,-0.084
